Screening data as filed in PubChem BioAssay.
Hits are enriched below; roughly 4% of the tested compounds scored in any of these assays.
FBA Mtb inh = Mtb FBA enzyme inhibitors, primary screen, biochemical, fluorescence, strain H37Rv; Fructose-bisphosphate aldolase (Mycobacterium tuberculosis (strain ATCC 25618 / H37Rv)), …; inhibition, % at 1 µM; purified M. tuberculosis FBA, fluorescence read-out; 360,000 tested, 2.3% active
Mtb UGM inh = M. tuberculosis UGM enzyme inhibitors, primary screen, biochemical, fluorescence polarization, single point; UDP-galactopyranose mutase (Mycobacterium tuberculosis (strain ATCC 25618 / H37Rv)), …; purified UGM, fluorescence polarization probe displacement; inhibition, % at 10 µM; AID 504406, 2011; 320,000 tested, 0.06% active; in the data active means inhibition above about 10%, passing the limit was not always enough
Target sequence (P9WIQ1 whole entry, looked up): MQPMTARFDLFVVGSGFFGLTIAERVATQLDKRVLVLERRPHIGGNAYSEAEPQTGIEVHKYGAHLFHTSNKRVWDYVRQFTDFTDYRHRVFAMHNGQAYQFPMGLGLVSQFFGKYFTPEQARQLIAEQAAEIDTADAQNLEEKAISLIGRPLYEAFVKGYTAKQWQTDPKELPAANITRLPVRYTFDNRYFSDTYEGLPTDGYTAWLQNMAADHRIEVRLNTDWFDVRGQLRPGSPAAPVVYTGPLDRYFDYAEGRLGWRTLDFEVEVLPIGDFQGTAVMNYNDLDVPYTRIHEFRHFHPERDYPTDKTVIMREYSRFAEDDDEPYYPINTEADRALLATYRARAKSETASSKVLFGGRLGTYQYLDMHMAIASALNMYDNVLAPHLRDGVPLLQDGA
RecA splice inh = Mtb RecA intein splicing inhibitors, primary screen, biochemical, fluorescence, HTS; inhibition, % (no concentration beside the values); cell-free RecA intein splicing; Protein RecA (Mycobacterium tuberculosis (strain ATCC 25618 / H37Rv)), P9WHJ3; AID 2221, 2009; 290,000 tested, 0.75% active; in the data active means inhibition above about 30%
Mtb betalactam = beta-lactam sensitization of Mtb H37Rv, H37Rv | M. tuberculosis H37Rv growth with meropenem, percent inhibition | inhibition, % at 25 µM | 330,000 tested, 0.27% active; call rule not given here;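 further: growth measured after seven days incubation then overnight dye step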
Rv3671c protease = Rv3671c serine protease inhibitors, primary screen, biochemical, fluorescence polarization, M. tuberculosis H37Rv; inhibition, % at 5.96 µM; P9WHR9; 320,000 tested, 0.048% active; in the data active means inhibition above about 38%;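 further: extracellular domain of Rv3671c used as enzyme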
GDH-TPI counter-1 = GDH-TPI coupling enzyme inhibitors, primary screen, artefact control for M. tuberculosis FBA inhibitor project, biochemical, absorbance, full deck. GDH-TPI coupled enzyme counterscreen, NADH absorbance. inhibition, % at 4.8 µM. 360,000 tested, 1.2% active. AID 588335, 2011; in the data active means inhibition above about 30%
Mtb FBA inh conf = M. tuberculosis aldolase blockers, biochemical, fluorescence, strain H37Rv, confirmation | 5,600 tested, 78% active | inhibition, % at 1 µM | shares compounds with FBA Mtb inh | purified M. tuberculosis FBA, fluorescence read-out
GDH-TPI counter-2 = GDH-TPI coupling enzyme inhibitors, artefact control for M. tuberculosis FBA inhibitor project, biochemical, fluorescence, high throughput. shares compounds with FBA Mtb inh. GDH-TPI coupled enzyme counterscreen. inhibition, % at 1 µM. 5,600 tested, 81% active. AID 652141, 2013; in the data active means inhibition above about 10%
Large screens that a line does not name were inactive (follow-up assays come after a bar, where shown). Unless noted, no stated cut-off is given here; in the data, active means inhibition above about 27%; inactive means the rest.

COc1ccc(Cc2[nH]n3c(=O)cc(C)nc3c2-c2ccccc2)cc1	FBA Mtb inh 27.3 | Mtb FBA inh conf 157.4 | GDH-TPI counter-2 147.4
C=CCNC(=O)/C(=C\c1ccco1)NC(=O)c1ccco1	FBA Mtb inh 58.9 | Mtb FBA inh conf 81.0 | GDH-TPI counter-2 71.6
Cn1c(SCC(N)=O)nnc1-c1ccc(S(=O)(=O)N2CCCC2)cc1	none
Cc1cc(OCC(=O)N[C@@H](CSCc2ccccc2)C(=O)O)c2c(C)c(C)c(=O)oc2c1	FBA Mtb inh 62.3 | Mtb FBA inh conf 78.0 | GDH-TPI counter-2 68.3
O=C1NCCN1CCN1C(=O)c2ccccc2NC1c1ccccc1 (centres undefined)	FBA Mtb inh 72.3 | Mtb FBA inh conf 108.4 | GDH-TPI counter-2 91.4
CCN(CC)C(=O)C1=C(C)N(Cc2ccccc2)C(=O)C(CC(=O)NCC2CCCCC2)C1 (centres undefined)	none (no result: Mtb UGM inh, RecA splice inh, Mtb betalactam, Rv3671c protease)
CC(=O)N1CCN(C2=NC(=O)/C(=C\c3cccs3)S2)CC1	none
O=C(N/N=C/c1ccc2c(c1)OCO2)c1cc(-c2ccccc2Cl)nc2ccccc12	none
COc1ccc(OC)c2c1C(=O)CC2C (centres undefined)	FBA Mtb inh 48.0 (no result: Mtb UGM inh, RecA splice inh, Mtb betalactam, Rv3671c protease) | Mtb FBA inh conf inactive | GDH-TPI counter-2 inactive
COCCNc1nc(SC)nc2sc3c(c12)CCN(C)C3	FBA Mtb inh 80 | Mtb FBA inh conf 196 | GDH-TPI counter-2 177
COc1cccc2c3c(c(C)nc12)CC(C)O3 (centres undefined)	FBA Mtb inh 39.6 | Mtb FBA inh conf 106.3 | GDH-TPI counter-2 75.0
O=C(Cc1ccc(Cl)cc1)Nc1cccc(-c2nnc(-c3ccco3)o2)c1	Mtb betalactam inconclusive
COc1ccc(C(CNC(=O)c2ccc(NS(=O)(=O)c3ccccc3)cc2)N2CCOCC2)cc1 (centres undefined)	none (no result: Mtb UGM inh, RecA splice inh, Mtb betalactam, Rv3671c protease)
S=C(Nc1ccc(-c2nc3ccccc3[nH]2)cc1)Nc1cccnc1	FBA Mtb inh 89.2 | Mtb FBA inh conf 64.2 | GDH-TPI counter-2 59.5
O=C(Cc1ccc(Cl)cc1)Nc1ccc2oc(-c3ccncc3)nc2c1	none
O=Cc1[nH]c2ccccc2c1N(C(=O)CCl)c1ccc([N+](=O)[O-])cc1	none
COc1ccc(C2(CO)OC(CO)C(O)C2O)cc1 (centres undefined)	none (no result: Mtb UGM inh, RecA splice inh, Mtb betalactam, Rv3671c protease)
Nc1ccc(-c2nc3ccc([N+](=O)[O-])cc3[nH]2)cc1	none
Oc1ccccc1OCc1nc2ccccc2s1	none
CC(C)(C)c1nnc(SCC(=O)Nc2ccc(N3CCCCC3)cc2)n1N	none (no result: RecA splice inh)
COC(=O)Cc1c(C)c2ccc(OCC(C)=O)c(C)c2oc1=O	FBA Mtb inh 79 | Mtb FBA inh conf inactive | GDH-TPI counter-2 inactive
COc1cccc(-c2csc(NNC(=O)c3cccs3)n2)c1	FBA Mtb inh 63.7 | Mtb FBA inh conf 27.6 | GDH-TPI counter-2 14.2
COc1ccc(-c2nc3ccc(C)cn3c2Cc2ccsc2)cc1OC	FBA Mtb inh 52.4 (no result: Mtb UGM inh, RecA splice inh, Mtb betalactam, Rv3671c protease, GDH-TPI counter-1) | Mtb FBA inh conf 116.2 | GDH-TPI counter-2 72.7
CCCCn1c(-c2ccc(F)c(F)c2)nc2cc3[nH]c(=O)c(C(C)C)nc3cc21	FBA Mtb inh 52 | Mtb FBA inh conf 113 | GDH-TPI counter-2 92
COCCSc1nc(N)c2c3c(sc2n1)CN(C)CC3	FBA Mtb inh 52 | Mtb FBA inh conf 70 | GDH-TPI counter-2 48
COc1ccc2oc(C(=O)OCC(=O)N3CCCC3=O)c(C)c2c1	FBA Mtb inh 45 | Mtb FBA inh conf 73 | GDH-TPI counter-2 36
COc1ccc(-c2cn3nc(SCC(=O)NC4CCCCC4)ccc3n2)cc1	FBA Mtb inh 27.5 | Mtb FBA inh conf 73.6 | GDH-TPI counter-2 41.3
c1ccc2[nH]c(-c3ccncc3)nc2c1	FBA Mtb inh 29.6 (no result: RecA splice inh) | Mtb FBA inh conf active | GDH-TPI counter-2 179.0
CCCCn1c(CCc2ccccc2)nc2cc3[nH]c(=O)c(C(C)C)nc3cc21	FBA Mtb inh 33 | Mtb FBA inh conf 61 | GDH-TPI counter-2 50
